# Assay outcomes from PubChem.
# RE007 growth inh: qHTS Assay for Inhibitors of the HIV-1 protein Vpr | S. pombe RE007 Vpr strain, BacTiter-Glo ATP luminescence, 24 h | Potency, µM (doses to about 92.2 µM), usual class: inhibitors | actives 0.21% (n = 360,000) | AID 651644, 2012; active means well fitted falling curve with a large enough effect; inconclusive means small, poorly fitted or top-dose-only effect; inactive means no such curve, though single readings can be large or run the other way; further: nearly all actives have a fitted effect of over 50% in size
#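 Fission yeast RE007 carrying one integrated HIV-1 vpr copy, seeded at OD 0.01 in PMG+AL medium with 23 nL pinned compound. Grown 24 h at 30 degrees; viability read by BacTiter-Glo luminescence after 5 min.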
# SARS PLpro yeast: qHTS of Yeast-based Assay for SARS-CoV PLP | S. cerevisiae expressing SARS-CoV PLpro, growth rescue | Potency, µM (top dose mostly 32.9 µM), actives largely listed as activators | actives 0.19% (n = 330,000) | AID 485353, 2010; calls by dose curve; further: nearly all actives have a fitted effect of over 55% in size
# Sm TGR block: qHTS Assay for the Inhibitors of Schistosoma Mansoni Peroxiredoxins. Schistosoma mansoni thioredoxin glutathione reductase (TGR), Q962Y6. purified TGR, DTNB reduction, TNB absorbance 405 nm. Potency, µM (top dose mostly 114 µM), most hits filed as inhibitors. actives 3% (n = 360,000); further: nearly all actives have a fitted effect of over 60% in size
#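 TGR 20 nM + NADPH 100 uM (dispensed conc.), cpd preinc 15 min RT; start with NADPH (500 uM addition) then DTNB (15 mM addition). Kinetic TNB absorbance, 405 nm filter. Four-parameter Hill fit across titration.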
# Tb PYK inh: qHTS of Trypanosoma Brucei Inhibitors | pyruvate kinase (Trypanosoma brucei), Q57TT1 | TbPYK enzyme, Kinase-Glo Plus ATP luminescence, 45 min | AID 624173, 2012 | actives 0.12% (n = 410,000) | Potency, µM (titrated, usually from 76.8 µM), actives largely listed as inhibitors; further: nearly all actives have a fitted effect of over 50% in size
#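 Quantitative HTS: titrated library compounds versus trypanosomal pyruvate kinase in TEA buffer (pH 7.2) containing KCl, MgCl2, BSA and Tween-20. Reactions were initiated with ADP, 130 uM final. Kinase-Glo Plus luminescence was read after 45 min at RT.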
# LmPK inhibitor: qHTS Assay for Inhibitors of Leishmania Mexicana Pyruvate Kinase (LmPK); purified LmPK, Kinase-Glo ATP luminescence, 1 h; Q27686; actives 0.37% (n = 290,000); Potency, µM (titrated, usually from 57.5 µM), hits mostly inhibitors
# Target sequence (Q27686 whole entry, looked up): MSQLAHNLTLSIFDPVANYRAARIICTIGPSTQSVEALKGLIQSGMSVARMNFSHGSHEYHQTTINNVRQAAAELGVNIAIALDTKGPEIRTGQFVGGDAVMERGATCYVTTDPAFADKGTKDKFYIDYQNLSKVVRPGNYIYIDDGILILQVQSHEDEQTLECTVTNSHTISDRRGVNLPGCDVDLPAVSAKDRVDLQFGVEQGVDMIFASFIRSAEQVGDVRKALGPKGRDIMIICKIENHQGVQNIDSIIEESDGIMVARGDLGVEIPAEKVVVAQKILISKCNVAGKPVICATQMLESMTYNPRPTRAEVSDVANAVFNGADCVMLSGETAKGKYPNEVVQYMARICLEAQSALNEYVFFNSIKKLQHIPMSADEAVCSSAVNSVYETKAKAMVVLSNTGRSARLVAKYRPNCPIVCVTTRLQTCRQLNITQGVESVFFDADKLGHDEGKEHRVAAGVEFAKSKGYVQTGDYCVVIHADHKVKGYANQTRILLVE
#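 qHTS format; LmPK 0.1 nM; substrates PEP 0.5 mM and ADP 0.1 mM. One-hour room-temperature incubation, then coupled luciferase luminescence; 0.5 nM enzyme wells mark activation.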
# NS1 inh: qHTS Assay for Inhibitors of Influenza NS1 Protein Function; actives 0.4% (n = 270,000); Potency, µM (series often up to 46.1 µM); calls by dose curve; further: actives are rising curves; nearly all actives have a fitted effect of over 50% in size
#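 Compounds were scored for reversing the slow growth caused by influenza A NS1 in S. cerevisiae, measured by optical density at 600 nm. Assay medium contained 2% galactose at pH 6.0; NS1-free yeast of the same strain were the positive control.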
# A number is an active result; i = inactive; ? = inconclusive; nt = no result given; [ ] = remark or other dose. This is a sample that favours compounds with a hit; in the whole collection about 3.3% have one here. Unless noted, the call rests on the fitted dose curve; in most records, active means well fitted curve in the direction sought with a large enough effect; inconclusive means small, poorly fitted or top-dose-only effect, or another doubt; inactive means no such curve, though single readings can be large; an effect the other way counts as inactive or inconclusive.
SMILES,RE007 growth inh,SARS PLpro yeast,Sm TGR block,Tb PYK inh,LmPK inhibitor,NS1 inh
Cc1cccc(NC(=O)/C(C#N)=C/c2ccccc2O)n1,i,i,89µM,i,i,i
CN1CCN(C(c2ccc(Br)cc2)c2cc(Cl)c3cccnc3c2O)CC1 (stereo not drawn),i,nt,0.63µM,i,i,i
Cc1cc(C)cc(N2C(=O)CC(Sc3nnnn3-c3ccccc3)C2=O)c1 (stereo not drawn),i,i,5µM,i,i,i
Cc1oc(-c2ccc(C(=O)NCc3ccccc3F)cc2)nc1COc1ccccc1,nt,nt,i,i,nt,nt
O=C(CSC1CS(=O)(=O)c2cc([N+](=O)[O-])ccc21)NNC(=O)c1ccc(Cl)cc1 (stereo not drawn),i,i,15.8µM,i,i,i
O=C(NC1CC1)C1=C[C@H](C2CCCCC2)C[C@H](OCCCCO)O1,i,i,i,i,i,i
O=C(NCC1CCCO1)c1ccc(COc2ccc(F)cc2)o1 (stereo not drawn),i,i,35µM,i,i,i
Cc1ccc2cc(C=C(C#N)C#N)c(N3CCCCC3)nc2c1,i,i,3.2µM,i,i,i
O=C(O)C1C2C=CC(O2)C1C(=O)Nc1ccc(S(=O)(=O)N2CCc3ccccc32)cc1 (stereo not drawn),i,i,14µM,i,i,i
CN1CCN(C(=O)c2cc(COc3c(F)cccc3F)on2)CC1c1ccccc1 (stereo not drawn),i,i,3.98µM,i,i,i
CN=CC1=C(O)c2ccccc2C1=O,i,i,i,i,i,i
CCC(C)(C)n1nnnc1C(c1cc2cc(C)cc(C)c2[nH]c1=O)N1CCCC1 (stereo not drawn),i,i,22.4µM,i,i,?
NC(=O)NCCS[C@H]1CCCC[C@@H]1O,nt,nt,nt,nt,nt,i
CN(C)c1ccc(CNC(=O)c2ccc(Cn3c(=O)c4cccn4c4cccnc43)cc2)cc1,nt,nt,i,i,nt,nt
CC1CCc2c(sc3nnn(CC(=O)Nc4ccccc4Cl)c(=O)c23)C1 (stereo not drawn),nt,nt,i,i,nt,nt
Cc1cc(C)c2[nH]c(=O)c(C(c3nnnn3C(C)(C)C)N3CCN(C(=O)c4ccco4)CC3)cc2c1 (stereo not drawn),i,i,79.4µM,?,i,i
CCn1c(C(=O)Nc2ccccc2C(=O)OC)cc2sc(Cl)cc21,nt,nt,i,i,nt,nt
O=C1C=C(NCc2ccccc2)c2ccccc2C1=O,?,i,28µM,i,i,i
Cc1onc(-c2ccccc2Cl)c1C(=O)NCc1ccco1,i,i,45µM,i,i,i
CC1(CCl)CN1S(=O)(=O)c1ccccc1 (stereo not drawn),i,i,40µM,i,i,i
Cc1ccccc1N1CCN(C(=O)c2ccccc2NC(=O)/C=C\C(=O)O)CC1,i,i,?,i,i,i
CCOC(=O)c1ccc(NC(=O)c2oc3c(c2C)-c2nn(Cc4ccccc4Cl)cc2CC3)cc1,nt,nt,i,i,nt,nt
CCSc1ccc(-c2nn(-c3ccccc3)cc2/C=C(/C#N)C(=O)NC)cc1,i,i,i,i,i,i
CCOc1ccc2[nH]c(SCC(=O)OC)c([N+](=O)[O-])c2c1,i,i,45µM,i,i,i
CCC(=O)NC(/C=C/c1ccccc1)c1cc([N+](=O)[O-])c2cccnc2c1O (stereo not drawn),nt,2.24µM,i,nt,i,i
SMILES,RE007 growth inh,SARS PLpro yeast,Sm TGR block,Tb PYK inh,LmPK inhibitor,NS1 inh
O=C(/C=C/c1ccc(O)c(O)c1)OC1C(O)CC(OC(=O)/C=C/c2ccc(O)c(O)c2)(C(=O)O)CC1O (stereo not drawn),i,i,i,?,2µM,i
CCOc1ccccc1NC(=O)c1nc2nc(C)cc(C(F)F)n2n1,nt,nt,i,i,nt,nt
Cc1oc(/C=N/NC(=O)CN(c2ccccc2Cl)S(C)(=O)=O)cc1Br,i,i,?,i,i,i
COC(=O)c1ccc(OCC2c3cc(OC)c(OC)cc3CCN2C(=O)Cc2ccc(OC)cc2)cc1 (stereo not drawn),nt,nt,i,i,nt,nt
Cc1ccc2cc(C3CC(c4ccco4)=NN3S(C)(=O)=O)c(Cl)nc2c1 (stereo not drawn),i,i,11.2µM,i,i,i
Oc1c(Cl)cc(Cl)c2cccnc12,?,i,15.8µM,i,i[11.5 µM],nt
